Assay outcomes (PubChem)
Most compounds without a hit are left out; they make up all but 1.4% or so of the library.
Mtb hypoxia rep – Mtb hypoxia fluorescent reporter inhibition; 300,000 compounds, 0.1% hits; M. tuberculosis hypoxia-regulated fluorescent reporter, fluorescence; fluorescence inhibition, % (concentration not given with the values); in the data active = fluorescence inhibition mostly above about 23%, no sharp cut-off; inactive = mostly below about 17%
PrP 5UTR inh – suppresses PrP 5' UTR mRNA reporter expression; cell-based PrP 5' UTR mRNA reporter, plate reader; inhibition, % (concentration not given with the values); AID 488862; 340,000 compounds, 0.35% hits; in the data active = inhibition above about 52%; also: 0 = median of the neutral control wells
BJeLR viability – BJeLR cell viability loss. inhibition, % (test concentration not listed). 300,000 compounds, 0.17% hits. AID 1554. BJeLR (HRASV12) viability, CellTiter-Glo ATP luminescence, 48 h; in the data active = inhibition above about 50%
SARS 3CLpro inh – SARS-CoV 3CLpro protease inhibition | P0C6X7 | recombinant SARS-CoV 3CLpro, quenched FRET peptide cleavage | inhibition, % at 6 µM | 290,000 compounds, 0.14% hits; in the data active = inhibition above about 12%
PrPC surface inh – inhibitors of human cell surface prion protein PrPC; inhibition, % at 13.8 µM; 370,000 compounds, 0.43% hits; TR-FRET read-out; AID 720596; P04156; in the data active = inhibition above about 24%; also: 0% = median of the test wells and 100% = reference compound wells
RecA splice inh – inhibitors of M. tuberculosis RecA intein splicing | P9WHJ3 | cell-free RecA intein splicing, fluorescence | inhibition, % (concentration not given with the values) | 290,000 compounds, 0.75% hits | AID 2221; in the data active = inhibition above about 30%;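 also: 0% = vehicle wells and 100% = reference inhibitor control wells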
PrPC confirm – cell surface PrPC inhibition, TR-FRET confirmation. shares compounds with PrPC surface inh. cell surface PrPC level. inhibition, % at 13.8 µM. 1,500 compounds, 65% hits; in the data active = inhibition above about 25%
LD9 cytotox – counter-screen for PrPc inhibitors: cytotoxicity in LD9 cells; luminescence viability; inhibition, % at 13.8 µM; 1,500 compounds, 29% hits; shares compounds with PrPC surface inh; AID 743201; in the data active = inhibition above about 9.5%
Numbers without * were called inactive; x = no result shown.

SMILES | Mtb hypoxia rep | PrP 5UTR inh | BJeLR viability | SARS 3CLpro inh | PrPC surface inh | RecA splice inh | PrPC confirm | LD9 cytotox
O=C(c1cc(S(=O)(=O)N2CCOCC2)c(Cl)cc1Cl)N1CCN(S(=O)(=O)c2cccc(F)c2)CC1 | -1 | 0 | x | x | -9 | x | x | x
Cc1ccc(C=NNC(=O)C(C)NC(=O)c2ccccc2)cc1 (stereo not given) | -7 | x | x | x | x | x | x | x
CN1CC2C3C(=O)N(Cc4ccccc4)C(=O)C3[C@](Cc3ccccc3)(C1=O)N2C(=O)c1ccc(Cl)cc1 (stereo not given in full) | 13 | x | x | x | x | x | x | x
CC(C)(C)OC(=O)NCc1ccc(CNC(=O)c2nc[nH]c2C(=O)NCc2ccc(CNC(=O)OC(C)(C)C)cc2)cc1 | 2 | -17 | x | x | 0 | x | x | x
COc1cc([C@@H]2c3cc4c(cc3[C@@H](OC)[C@H]3COC(=O)[C@H]23)OCO4)cc(OC)c1O | x | -20 | 22 | x | 3 | 0 | x | x
CC(NC(=O)c1nc[nH]c1C(=O)NC(C)c1ccccc1)C(=O)OC(C)(C)C (stereo not given) | 18 | x | x | x | x | x | x | x
CCOC(=O)/C(C#N)=C1/SC(CC)C(=O)N1c1ccc(Br)cc1 (stereo not given) | -6 | -17 | 4 | 3 | 11 | 5 | x | x
OC[C@@H]1CN(Cc2ccc(Cl)cc2)C[C@H](n2cnc3c(NC4CCC4)ncnc32)O1 | x | x | x | x | 26* | x | 23 | -6
Cc1ccc(NC(=O)CSc2ncnc3ccccc23)cc1S(=O)(=O)N1CCCCC1 | 13 | -11 | 0 | 5 | 48* | 3 | 76* | -6
CC1CN(C(C)CO)C(=O)c2cc(NC(=O)Cn3cnnn3)ccc2OC1CN(C)C(=O)Nc1ccc(C(F)(F)F)cc1 (stereo not given) | 4 | x | x | x | x | x | x | x
C=CCNc1nc(-c2ccccn2)nnc1-c1ccccc1 | x | -53 | -26 | -1 | 21 | 12 | x | x
C[C@H]1COc2c3ccc(I)cc3nn21 | x | x | x | x | 47* | x | 70* | -6
CCCCCn1c(CN2CCN(c3cccc(Cl)c3)CC2)nc2c1c(=O)[nH]c(=O)n2C | x | -11 | 6 | 3 | -4 | 6 | x | x
Cc1ccc(NC(=O)c2c(C(F)(F)F)nn(C)c2SCc2cccc(C(F)(F)F)c2)cc1C | 11 | -12 | 9 | -8 | 30* | 0 | 25* | 9.4*
CNCC1Oc2ccc(NC(=O)C3CCCCC3)cc2CC(=O)N(C(C)CO)CC1C (stereo not given) | 7 | x | x | x | x | x | x | x
CCN(c1cccc(C(F)(F)F)c1)S(=O)(=O)c1ccc2c(c1)CCN2C(C)=O | x | -2 | -1 | 7 | 80* | 0 | 18 | -4
Brc1cc(Br)c2ncnc(N3CCCCC3)c2c1 | -4 | -2 | 6 | -3 | 75* | 4 | 111* | -1
CCOCc1c(C(=O)Nc2ccc3nc(N4CCOCC4)sc3c2)oc2ccccc12 | 21 | -20 | x | x | 33* | x | 16 | 6
Cc1nc(SC2CCOC2=O)c2c(C)c(C)sc2n1 (stereo not given) | 9 | -4 | -8 | 0 | 98* | 2 | 103* | -3
O=C(Nc1ccc(F)cc1)C(Cl)=Cc1ccccc1 | 18 | x | x | x | x | x | x | x
O=C(NCc1ccccn1)c1ccc(Cn2c(=S)[nH]c3ccccc3c2=O)cc1 | 4 | -7 | 5 | 7 | -1 | 0 | x | x
CC(C)C1C(C#N)=C(N)Oc2n[nH]c(C(C)(C)C)c21 (stereo not given) | x | -11 | x | -1 | -4 | x | x | x
N#CC(C#N)=C(Nc1ccc(F)cc1)SCc1cccc(F)c1 | 10 | -4 | 31 | -5 | 28* | 15 | 33* | 35*
CC1=NN(c2ccccc2)C(=O)/C1=C\c1cn(-c2ccccc2)nc1C | 13 | -8 | 6 | 0 | -2 | 11 | x | x
O=C(Nc1cccc(-c2ccc(N3CCCCC3)nn2)c1)c1ccc(Br)o1 | 3 | -73 | 5 | x | -6 | 10 | x | x
SMILES | Mtb hypoxia rep | PrP 5UTR inh | BJeLR viability | SARS 3CLpro inh | PrPC surface inh | RecA splice inh | PrPC confirm | LD9 cytotox
Cc1ccccc1CN1C(=O)c2ccccc2S1(=O)=O | 2 | -21 | -4 | -5 | -6 | 2 | x | x
COc1cc(/C=N/NC(=O)c2ccc(CN(C)S(=O)(=O)c3ccc(C)cc3)cc2)ccc1O | x | -11 | 4 | -4 | 28* | 1 | 13 | -1
CC(=O)N1CCCc2cc(S(=O)(=O)N3CCCC(C(=O)N4CCN(c5cc(C)ccc5C)CC4)C3)ccc21 (stereo not given) | -7 | 12 | 9 | 6 | 25* | 10 | 21 | 9.3*
CCC(C)NC(=O)CCC(=O)OC1O[C@H]2OC3(C)CC[C@H]4[C@H](C)CCC(C1C)C24OO3 (stereo not given in full) | 74* | -21 | 7 | 3 | 28* | -1 | 31* | 21*
CCCn1nc([N+](=O)[O-])c(C(C#N)c2nc3ccccc3o2)c(Cl)c1=O (stereo not given) | 22 | -9 | -1 | 6 | -34 | 5 | x | x
COc1ccc(C(=O)Nc2cc(C)on2)c(OC)c1 | -5 | -50 | -6 | 1 | -1 | -1 | x | x
CCOC(=O)c1ccc(NC(=O)C2CCCN(S(=O)(=O)c3ccc(F)cc3)C2)cc1 (stereo not given) | 11 | -15 | 4 | 2 | 30* | 2 | 18 | 2
N#Cc1c(-c2ccco2)nc(SCC(=O)Nc2cccc(Cl)c2)[nH]c1=O | 3 | -18 | -3 | 8 | 78* | x | 113* | -4
CC(NC(=O)CSc1ccc(S(=O)(=O)N2CCOCC2)cn1)c1ccc(Cl)cc1Cl (stereo not given) | 1 | -16 | x | x | 27* | x | 5 | 3
Cc1ccccc1-c1n[nH]c(=S)o1 | x | -12 | 9 | -3 | 63* | 3 | 72* | -3
CCOc1cc(S(=O)(=O)n2c(C)nc3ccccc32)ccc1F | x | 7 | 2 | 6 | 59* | 22 | 14 | -4
CCOC1OC(C(=O)NC2CC2)=CC(c2ccc(C(F)(F)F)cc2)C1CCCO (stereo not given) | -3 | x | x | x | x | x | x | x
COc1ccc(OC)c(-c2csc(NC(=O)Cn3[nH]c(=O)c4ccccc4c3=O)n2)c1 | -12 | 2 | -2 | 1 | 27* | 12 | 25* | 38*
CC(=O)Nc1ccc(S(=O)(=O)N2c3ccc(F)cc3CCC2C)cc1 (stereo not given) | 1 | -14 | 32 | x | 20 | x | x | x
Cc1cc2cccc(C)c2nc1SCC(=O)NNC(=O)c1ccco1 | x | -34 | 9 | 4 | 55* | -2 | 65* | -5
COc1ccccc1NC(=S)NCc1ccc2c(c1)cc(C)n2C | 5 | -16 | -8 | 4 | 50* | 3 | 7 | -10
O=C(c1ccc(CSc2nc3ccncc3[nH]2)cc1)N1CCN(c2cccc(Cl)c2)CC1 | -6 | -5 | 8 | 1 | 31* | 10 | 40* | 9.4*
N[C@@H](Cc1c[nH]c2ccccc12)C(=O)O | x | x | -7 | x | x | 0 | x | x
Brc1ccc2nc(-c3ccco3)c(Cc3ccccc3)n2c1 | x | x | x | x | 37* | x | 66* | 1
CN(C(=O)COC(=O)c1cnc(Cl)c(Cl)c1)C1CCS(=O)(=O)C1 (stereo not given) | 16 | -38 | -10 | -3 | 6 | 2 | x | x
